# PubChem BioAssay (NCATS)
# Inconclusive results are not listed. The source made the active and inactive calls. Unless noted, calls follow the shape of the dose curve; as a rule, active = well fitted curve in the direction sought with a large enough effect; inconclusive = small, poorly fitted or top-dose-only effect, or another doubt; inactive = no such curve, though single readings can be large; an effect the other way counts as inactive or inconclusive.
# Experiments:
# [1] = Validation of Assay for Modulators of Lamin A Splicing (AID 1459; active = well fitted curve in the direction sought with a large enough effect in the signal ratio; the % refers to the signal ratio;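 also: cells exposed to compound for two days before reading; 0% is about no effect; ratio rise marks activators and ratio drop marks inhibitors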)
# Summary of the method: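 Dual-reporter HeLa S3 line (lamin A-EGFP minigene, DsRed2) treated with compounds 48 hrs, 0.5% DMSO final. Endpoint: EGFP/DsRed2 total intensity ratio from laser-scanning microplate cytometry.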
# [2] = qHTS Assay for Lipid Storage Modulators (AID 1519; calls by dose curve; as to activity change, negative = inhibition: % is scaled to controls: 0 for no effect and ±100 for the full control effect); settings: Drosophila S3 cells, BODIPY lipid droplet/cell ratio, laser cytometry, cells loaded with oleic acid
# Summary of the method: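 Cells seeded at 5,000 per well were treated with compounds over a concentration series and loaded with oleic acid (400 uM, as added). Lipid droplet fluorescence (488 nm excitation, 500-530 nm channel) was read by laser-scanning cytometry and normalized to 20 uM Triacsin C.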
# [3] = target: DNA repair nuclease/redox regulator APEX1 (Homo sapiens) (UniProt P27695); test: qHTS Validation Assay for Inhibitors of the Human Apurinic/apyrimidinic Endonuclease 1 (APE1) (AID 1705;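 also: TAMRA fluorescence gain over two minutes as APE1 cuts a quenched THF abasic duplex; % is scaled to controls: 0 for no effect and ±100 for the full control effect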)
# DNA repair nuclease/redox regulator APEX1 (Homo sapiens), sequence (P27695 whole entry, looked up): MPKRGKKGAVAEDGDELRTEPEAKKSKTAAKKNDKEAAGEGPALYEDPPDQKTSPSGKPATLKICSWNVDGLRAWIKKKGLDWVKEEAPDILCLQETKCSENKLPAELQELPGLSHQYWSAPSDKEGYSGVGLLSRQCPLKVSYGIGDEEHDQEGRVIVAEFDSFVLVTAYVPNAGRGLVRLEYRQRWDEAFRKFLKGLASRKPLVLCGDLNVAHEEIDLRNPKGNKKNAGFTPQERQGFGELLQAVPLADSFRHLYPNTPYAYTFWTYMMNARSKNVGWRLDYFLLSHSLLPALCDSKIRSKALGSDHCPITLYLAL
# Summary of the method: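 Substrate: 50 nM final fluorophore/quencher THF-abasic duplex. Enzyme preincubated with compounds 15 min, RT. Progress derived from fluorescence difference, third minus first kinetic read.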
# [4] = Counterscreen for APE1 Inhibitors: Fluorescent Dye Displacement Validation Assay (AID 1707);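 also: plate controls were ThO with dsDNA and no compound for no effect and ThO without dsDNA for full effect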
# Summary of the method: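 Thiazole Orange displacement from dsDNA: 250 nM ThO with 50 nM TAMRA-labelled abasic-site (tetrahydrofuran) duplex in 50 mM Tris-HCl pH7.5, 50mM NaCl, 2 mM MgCl2, 0.01% Tween-20. Loss of endpoint fluorescence (ex 480 nm, em 540 nm) flags DNA binders.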
# [5] = target: Endonuclease 4 (Escherichia coli (strain K12)) (UniProt P0A6C1); test: Counterscreen for APE1 Inhibitors: qHTS Validation Assay for Inhibitors of Endonuclease IV (AID 1708); also: % is scaled to controls: 0 for no effect and ±100 for the full control effect
# Summary of the method: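 Concentration-response counterscreen run identically to the APE1 assay: 15 min room-temperature preincubation of 2 nM enzyme with compound, reaction started with 50 nM quenched abasic DNA, progress taken from kinetic fluorescence.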
# [6] = qHTS for differential inhibitors of proliferation of Plasmodium falciparum line GB4 (AID 1816); settings: Potency: Plasmodium falciparum GB4 proliferation inhibition;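 also: potency is read from the fitted curve at half-maximal effect; parasite growth measured after 72 h incubation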
# [7] = qHTS for differential inhibitors of proliferation of Plasmodium falciparum line 3D7 (AID 1876); also: potency is read from the fitted curve at half-maximal effect
# [8] = qHTS for differential inhibitors of proliferation of Plasmodium falciparum line Dd2 (AID 1882); settings: Potency: Plasmodium falciparum Dd2 proliferation inhibition;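 also: plate controls were DMSO vehicle for no effect and 0.29 µM artemisinin for full effect; nearly all actives have a fitted effect of over 65% in size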
# Summary of the method: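 Dd2-infected erythrocytes (0.3% parasitemia, 2.5% hematocrit final) incubated with compound 72 h at 37 C, 5% CO2; lysed with saponin/Triton buffer containing SYBR Green I, incubated overnight in the dark, then read by fluorescence (485/535 nm). Normalized to 0.29 uM artemisinin and DMSO.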
# [9] = qHTS for differential inhibitors of proliferation of Plasmodium falciparum line W2 (AID 1883); settings: Potency: Plasmodium falciparum W2 proliferation inhibition;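 also: potency is read from the fitted curve at half-maximal effect; parasites grown with compound for 72 h before lysis and staining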
# [10] = qHTS for differential inhibitors of proliferation of Plasmodium falciparum line HB3 (AID 1886); settings: Potency: Plasmodium falciparum HB3 proliferation inhibition;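 also: potency is read from the fitted curve at half-maximal effect; parasites grown with compound for 72 h before SYBR Green readout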
# [11] = target: Alpha-galactosidase A (Homo sapiens) (UniProt P06280); test: Counterscreen for Glucocerebrosidase Inhibitors: qHTS Assay for Human alpha-Galactosidase at pH 4.5 (AID 992); also: 0% is about no effect
# Alpha-galactosidase A (Homo sapiens), sequence (P06280 whole entry, looked up): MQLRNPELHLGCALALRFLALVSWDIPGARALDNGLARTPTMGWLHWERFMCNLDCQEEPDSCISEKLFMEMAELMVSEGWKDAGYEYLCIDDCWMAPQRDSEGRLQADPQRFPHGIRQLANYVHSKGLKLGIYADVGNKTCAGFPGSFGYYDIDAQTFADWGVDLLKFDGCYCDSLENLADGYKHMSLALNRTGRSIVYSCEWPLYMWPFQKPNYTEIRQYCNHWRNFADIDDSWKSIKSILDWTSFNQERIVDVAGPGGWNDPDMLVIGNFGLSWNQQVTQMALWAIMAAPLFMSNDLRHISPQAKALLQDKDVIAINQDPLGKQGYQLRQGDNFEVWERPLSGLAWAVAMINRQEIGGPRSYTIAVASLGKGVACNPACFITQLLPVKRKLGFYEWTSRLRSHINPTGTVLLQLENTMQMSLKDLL
# Summary of the method: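 Enzyme at 2 nM final was combined with compound (0.7 nM to 77 uM) and 80 uM 4-methylumbelliferyl alpha-D-galactopyranoside in 50 mM citric acid, 0.005% Tween-20, pH 4.5. After 20 min at room temperature, fluorescence was read (Ex 365/Em 440 nm); AC50 came from Hill fits.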
# [12] = target: alpha-glucosidase (Oryza sativa, rice) (UniProt Q653V4); test: Counterscreen for Glucocerebrosidase Inhibitors: qHTS Assay for Rice alpha-Glucosidase at pH 5.0 (AID 997);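 also: 0% = full activity with enzyme and -100% = basal without enzyme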
# Summary of the method: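 Rice alpha-glucosidase (4 nM final) with 400 uM 4-methylumbelliferyl-alpha-D-glucopyranoside in citrate buffer pH 5.0, 20 min at room temperature, stopped at pH 10; fluorescence 365/440 nm, compounds 0.7 nM–77 uM, AC50 from Hill fits.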
# [13] = qHTS for differential inhibitors of proliferation of Plasmodium falciparum line 7G8 (AID 1815);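 also: potency is read from the fitted curve at half-maximal effect; parasite growth measured after three days of incubation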
# [14] = qHTS for differential inhibitors of proliferation of Plasmodium falciparum line D10 (AID 1877);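 also: parasites grown with compound for 72 h before DNA staining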; also: potency is read from the fitted curve at half-maximal effect;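 as to activity change, negative = inhibition: plate controls were vehicle wells for no effect and reference inhibitor wells for full effect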
# [15] = target: Ferritin light chain (Equus caballus) (UniProt P02791); test: qHTS Validation Assay for Identification of Novel General Anesthetics (AID 2323); also: potency is read from the fitted curve at half-maximal effect; as to activity change, negative = inhibition: % is scaled to controls: 0 for no effect and ±100 for the full control effect
# Ferritin light chain (Equus caballus), sequence (P02791 2-175 limits assumed): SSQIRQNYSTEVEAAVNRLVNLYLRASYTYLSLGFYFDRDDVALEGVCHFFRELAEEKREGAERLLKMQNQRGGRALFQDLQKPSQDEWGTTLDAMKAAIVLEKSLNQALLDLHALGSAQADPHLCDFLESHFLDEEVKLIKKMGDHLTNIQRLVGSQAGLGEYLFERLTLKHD
# Summary of the method: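 Normalized fluorescence response, scaled between free 1-AMA and 1-AMA/apoferritin complex, fitted to a four-parameter Hill equation for concentration-effect values. Binding mix: 10 uM horse-spleen apoferritin, 50% saturated 1-AMA in PBS; read 380/535 nm after 10 min.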
# [16] = qHTS Assay for Modulators of Human Peripheral Myelin Protein 22 (PMP22) Expression/Activity (AID 1967; active = well fitted curve in the direction sought with a large enough effect in the signal ratio; the % refers to the signal ratio;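 also: 0% = untreated cells and 100% end not stated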)
# Summary of the method: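 Engineered MSC80 cells, Pmp22-promoter green and EF-alpha red luciferase reporters; 24h compound treatment at 37 °C. Concentration-response fits on green, red and ratio signals, each overlap-corrected, with %Activity normalized to untreated wells.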
# [17] = measured here: cell count channel max response
# [18] = measured here: lipid channel max response
compound,measurement,setting,value
O=C1c2c(O)cc(O)cc2OC(c2ccc(O)c(O)c2)C1O (stereo unspecified),outcome,[1],inactive
same,"activity change, negative = inhibition",[2]; at 57.5 µM (top of the series),0.956% (inactive)
same,max response,[2]; [17],37.7%
same,max response,[2]; [18],36.5%
same,Potency,[3],inactive
same,Potency,[4],inactive
same,outcome,[5],inactive
same,Potency,[6],15.8 µM (active)
same,Potency,[7],14.1 µM (active)
same,Potency,[8],inactive
same,Potency,[9],12.6 µM (active)
same,Potency,[10],15.8 µM (active)
O=C1c2ccccc2-c2n[nH]c3cccc1c23,outcome,[11],inactive
same,outcome,[12],inactive
same,outcome,[1],inactive
same,"activity change, negative = inhibition",[2]; at 57.5 µM (top of the series),2.36% (inactive)
same,max response,[2]; [17],-6.85%
same,max response,[2]; [18],-4.08%
same,Potency,[4],inactive
same,Potency,[13],10 µM (active)
same,Potency,[7],12.6 µM (active)
same,Potency,[9],7.94 µM (active)
C[C@H](Cc1ccc(O)c(O)c1)[C@@H](C)Cc1ccc(O)c(O)c1,outcome,[11],inactive
same,outcome,[12],inactive
same,outcome,[1],inactive
same,Potency,[3],inactive
same,outcome,[5],inactive
same,Potency,[13],3.98 µM (active)
same,Potency,[6],5.01 µM (active)
same,Potency,[7],12.6 µM (active)
same,Potency,[14],12.6 µM (active)
same,Potency,[9],10 µM (active)
same,Potency,[10],14.1 µM (active)
same,Potency,[15],12.6 µM (active)
O=C(NC(Cc1cc(=O)[nH]c2ccccc12)C(=O)O)c1ccc(Cl)cc1 (stereo unspecified),"activity change, negative = inhibition",[2]; at 57.5 µM (top of the series),11.1% (inactive)
same,max response,[2]; [17],17.3%
same,max response,[2]; [18],35%
Cc1cccc(C#Cc2ccccc2)n1,outcome,[11],inactive
same,outcome,[12],inactive
same,outcome,[1],inactive
same,"activity change, negative = inhibition",[2]; at 57.5 µM (top of the series),0.257% (inactive)
same,max response,[2]; [17],-2.56%
same,max response,[2]; [18],-2.47%
same,Potency,[3],inactive
same,Potency,[4],inactive
same,outcome,[5],inactive
same,Potency,[14],inactive
same,Potency,[8],inactive
same,Potency,[9],12.6 µM (active)
O=C(CCc1ccc(O)cc1)c1c(O)cc(O)cc1O,outcome,[11],inactive
same,outcome,[12],inactive
same,outcome,[1],inactive
same,"activity change, negative = inhibition",[2]; at 57.5 µM (top of the series),10.4% (inactive)
same,max response,[2]; [17],5.8%
same,max response,[2]; [18],18.1%
same,Potency,[3],inactive
same,Potency,[4],inactive
same,outcome,[5],inactive
same,Potency,[6],11.2 µM (active)
same,Potency,[14],inactive
same,Potency,[9],14.1 µM (active)
same,Potency,[15],inactive
S=c1nc[nH]c2nc[nH]c12,"activity change, negative = inhibition",[2]; at 57.5 µM (top of the series),2.17% (inactive)
same,max response,[2]; [17],9.84%
same,max response,[2]; [18],14.8%
O=c1oc2cc(O)ccc2s1,"activity change, negative = inhibition",[2]; at 57.5 µM (top of the series),5.97% (inactive)
same,max response,[2]; [17],14.5%
same,max response,[2]; [18],23.2%
COc1cc(OC)c(C(=O)CCCN2CCCC2)c(OC)c1,"activity change, negative = inhibition",[2]; at 25.7 µM (top of the series),-0.942% (inactive)
same,max response,[2]; [17],-9.33%
same,max response,[2]; [18],-9.82%
COc1cc2nc(N3CCN(C(=O)C4CCCO4)CC3)nc(N)c2cc1OC (stereo unspecified),outcome,[1],inactive
same,"activity change, negative = inhibition",[2]; at 57.5 µM (top of the series),0.288% (inactive)
same,max response,[2]; [17],-1.5%
same,max response,[2]; [18],-3.7%
same,Potency,[3],inactive
same,Potency,[4],inactive
same,Potency,[8],inactive
same,Potency,[9],11.2 µM (active)
same,outcome,[16],inactive
same,Potency,[15],inactive
